Reference: PubChem BioAssay (NCATS)
Inconclusive results are not listed. Calls of active or inactive are those of the source. Calls come from the whole dose curve; as a rule, active = well fitted curve in the direction sought with a large enough effect; inconclusive = small, poorly fitted or top-dose-only effect, or another doubt; inactive = no such curve, though single readings can be large; an effect the other way counts as inactive or inconclusive.

How the values were obtained:
[1] = qHTS of pediatric cancer cell lines to identify multiple opportunities for drug repurposing: Primary screen for Rh41 cells (AID 1347108); note: nearly all actives have a fitted effect of over 70% in size; note: potency is the fitted concentration of half-maximal effect
Method in brief: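 Cells plated at 500-1,000/well in growth medium, compounds added after 5 h. MIPE tested at 11 points (from 0.78 nM), NPC at 8 points (from 0.59 nM). CellTiter-Glo luminescence after 48 h; concentration-response curves from primary screen.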

[2] = molecular target: N-terminal Xaa-Pro-Lys N-methyltransferase 1 (Homo sapiens) (UniProt Q9BV86); assay: qHTS Assay for Inhibitors of N-terminal methyltransferase 1 (NTMT1): LOPAC validation of the NTMT1 SAHH-coupled ThioGlo3 Assay (AID 1347143);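 note: SAH from peptide methylation measured as thiol fluorescence via SAHH coupling and ThioGlo3; nearly all actives have a fitted effect of over 70% in size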; note: potency is the fitted concentration of half-maximal effect
Method in brief: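 Recombinant human NTMT1 (125nM) was pre-incubated 1 min at room temperature with compounds over a concentration range, then a mix of 100uM SAM, 10uM SAHH and 15uM ThioGlo3 (concentrations in added reagent) was added. ThioGlo3 fluorescence (ex 340/em 450nm) after 30 min was normalized to the initial reading.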

[3] = tested on: Zika virus NS2B-NS3 protease (unlinked); assay: Optimization of GU AMC qHTS for Zika virus inhibitors: Unlinked NS2B-NS3 protease assay (AID 1347151); note: nearly all actives have a fitted effect of over 80% in size; note: potency is the fitted concentration of half-maximal effect
Method in brief: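 Fluorescence read-out (340 nm ex / 450 nm em) of AMC peptide cleavage, taken immediately and after 15 min at room temperature (~20% conversion). Enzyme was the unlinked NS2B–NS3 complex at 25 nM in Tris pH 8.0 buffer.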

[4] = qHTS of pediatric cancer cell lines to identify multiple opportunities for drug repurposing: Confirmatory screen for A673 cells (AID 1347110);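 note: cells exposed to compound for 48 h before the viability read; nearly all actives have a fitted effect of over 65% in size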; note: potency is the fitted concentration of half-maximal effect
Method in brief: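 Concentration-response curves came straight from titrations: 11 points (0.78 nM to 46 µM) for MIPE and several concentrations (0.59 nM to 46 µM) for NPC in primary, 11 points in follow-up. Readout: ATP luminescence at 48 h.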

[5] = qHTS of pediatric cancer cell lines to identify multiple opportunities for drug repurposing: Confirmatory screen for BT-12 cells (AID 1347112); note: nearly all actives have a fitted effect of over 55% in size; note: potency is the fitted concentration of half-maximal effect
Method in brief: (§1)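 Viability after 48 h compound treatment at 37C, 500-1,000 cells/well, read as ATP luminescence with CellTiter-Glo. Primary screens used 11-point (MIPE, 0.78 nM-46 µM) or 8-point (NPC, 0.59 nM-46 µM) final concentrations; follow-up screens used 11-point dilutions.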

[6] = qHTS of pediatric cancer cell lines to identify multiple opportunities for drug repurposing: Confirmatory screen for LAN-5 cells (AID 1347113); note: nearly all actives have a fitted effect of over 65% in size; note: potency is the fitted concentration of half-maximal effect
Method in brief: as §1

[7] = qHTS of pediatric cancer cell lines to identify multiple opportunities for drug repurposing: Confirmatory screen for NB-EBc1 cells (AID 1347115);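 note: cells exposed to compound for 48 h before the viability read; nearly all actives have a fitted effect of over 45% in size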; note: potency is the fitted concentration of half-maximal effect
Method in brief: as §1

[8] = qHTS of pediatric cancer cell lines to identify multiple opportunities for drug repurposing: Confirmatory screen for BT-37 cells (AID 1347117); note: nearly all actives have a fitted effect of over 55% in size; note: potency is the fitted concentration of half-maximal effect
Method in brief: as §1

[9] = qHTS of pediatric cancer cell lines to identify multiple opportunities for drug repurposing: Confirmatory screen for TC32 cells (AID 1347118);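 note: potency is the fitted concentration of half-maximal effect; cells exposed to compound for 48 h before the read; nearly all actives have a fitted effect of over 65% in size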
Method in brief: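 qHTS, TC32, 48 h drug treatment, CellTiter-Glo luminescence as a proxy for metabolically active cells; primary top concentration 46 µM (MIPE 11-pt, NPC 8-pt); confirmatory 11-pt.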

[10] = qHTS of pediatric cancer cell lines to identify multiple opportunities for drug repurposing: Confirmatory screen for MG 63 (6-TG R) cells (AID 1347119); note: nearly all actives have a fitted effect of over 55% in size
Method in brief: as §1

[11] = qHTS of pediatric cancer cell lines to identify multiple opportunities for drug repurposing: Confirmatory screen for Rh41 cells (AID 1347123);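 note: 48 h compound exposure; nearly all actives have a fitted effect of over 60% in size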; note: potency is the fitted concentration of half-maximal effect
Method in brief: as §1

[12] = qHTS of pediatric cancer cell lines to identify multiple opportunities for drug repurposing: Confirmatory screen for RD cells (AID 1347124);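 note: cells exposed to compound for 48 h before viability readout; nearly all actives have a fitted effect of over 65% in size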
Method in brief: as §1

[13] = qHTS of pediatric cancer cell lines to identify multiple opportunities for drug repurposing: Confirmatory screen for OHS-50 cells (AID 1347128);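 note: compound exposure lasted 48 h at 37 degrees C; nearly all actives have a fitted effect of over 55% in size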; note: potency is the fitted concentration of half-maximal effect
Method in brief: as §1

[14] = qHTS of pediatric cancer cell lines to identify multiple opportunities for drug repurposing: Confirmatory screen for SJ-GBM2 cells (AID 1347116); note: nearly all actives have a fitted effect of over 60% in size
Method in brief: (§2)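 Viability measured as metabolically active cells via CellTiter-Glo luminescence following 48 hours of compound exposure, 11-point dilutions in confirmatory testing. 500-1,000 cells/well plated 5 hours before dosing; controls were DMSO and 2.3 µM bortezomib.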

[15] = qHTS of pediatric cancer cell lines to identify multiple opportunities for drug repurposing: Confirmatory screen for Rh18 cells (AID 1347125); note: nearly all actives have a fitted effect of over 55% in size
Method in brief: as §1

[16] = qHTS of pediatric cancer cell lines to identify multiple opportunities for drug repurposing: Confirmatory screen for Rh30 cells (AID 1347126); note: nearly all actives have a fitted effect of over 55% in size
Method in brief: as §1

[17] = qHTS of pediatric cancer cell lines to identify multiple opportunities for drug repurposing: Confirmatory screen for DAOY cells (AID 1347114); note: nearly all actives have a fitted effect of over 65% in size
Method in brief: as §2

Measured: Potency

Chain of N-terminal Xaa-Pro-Lys N-methyltransferase 1 (Homo sapiens) (Q9BV86 whole entry, looked up): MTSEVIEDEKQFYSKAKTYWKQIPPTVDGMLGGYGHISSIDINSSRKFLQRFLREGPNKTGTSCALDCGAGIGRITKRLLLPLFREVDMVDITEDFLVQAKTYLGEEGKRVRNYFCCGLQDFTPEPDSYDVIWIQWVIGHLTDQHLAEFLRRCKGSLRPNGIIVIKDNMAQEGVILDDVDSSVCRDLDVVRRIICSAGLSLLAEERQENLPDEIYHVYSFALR

CCCCCCCCCCCCCCCC[N+](C)(C)CC
active: [1] 13.3 µM

CNCCC=C1c2ccccc2CCc2ccccc21
inactive: [2] | [3]

COc1cc2c(cc1O)CC[C@@H]1[C@@H]2CC[C@]2(C)[C@@H](O)CC[C@@H]12
inactive: [3]

N[C@@H](Cc1cnc[nH]1)C(=O)O
inactive: [2] | [3]

CCC(NC(C)C)C(O)c1ccc(O)c(O)c1 (stereo not drawn)
inactive: [3]

COc1cc(NS(C)(=O)=O)ccc1Nc1c2ccccc2nc2ccccc12
active: [2] 50.1 µM | [3] 29.9 µM

NCCC(O)(P(=O)(O)O)P(=O)(O)O
inactive: [1]

O=C(O)c1cc2cc(Cc3cccnc3)ccc2o1
inactive: [2] | [3]

CC1(C)CCC(NC(=O)[C@@H](N)CCC(=O)O)CC1
inactive: [2] | [3]

C1CCc2nnnn2CC1
inactive: [2] | [3]

OC[C@H]1O[C@@H](n2cnc3c(=S)nc[nH]c32)[C@H](O)[C@@H]1O
inactive: [10] | [12]
active: [4] 2.08 µM | [5] 14.7 µM | [6] 1.17 µM | [7] 3.69 µM | [8] 2.93 µM | [9] 2.33 µM | [11] 10.4 µM | [13] 2.33 µM

CC(=O)[C@H]1CC[C@H]2[C@@H]3C[C@H](C)C4=CC(=O)CC[C@]4(C)[C@H]3[C@@H](O)C[C@]12C
active: [11] 10.4 µM
inactive: [1] | [4] | [5] | [6] | [14] | [12] | [15] | [16]

CC1(C)O[C@@H]2C[C@H]3[C@@H]4C[C@H](F)C5=CC(=O)CC[C@]5(C)[C@H]4[C@@H](O)C[C@]3(C)[C@]2(C(=O)CO)O1
inactive: [1] | [4] | [5] | [6] | [17] | [7] | [14] | [8] | [10] | [11] | [12] | [15] | [13]
